Measured values published in ChEMBL document CHEMBL3433997, “St. Jude Leishmania screening dataset” (2016).

How the values were obtained:
Type in all cases: functional
[1] = target: Solute carrier family 2, facilitated glucose transporter member 1 (Homo sapiens) (UniProt P11166); assay: ST_JUDE_LEISH: Cytotoxicity at 2uM final concentration against transgenic Leishmania Mexicana promastigotes LmGLUT1 that are glucose transport deficient and complemented with the human glucose transporter GLUT1. Activity is measured by DNA content using SYBR green in vitro
[2] = target: Hexose transporter 1 (Plasmodium falciparum) (UniProt O97467); assay: ST_JUDE_LEISH: Cytotoxicity at 2uM final concentration against transgenic Leishmania Mexicana promastigotes LmPfHT that are glucose transport deficient and complemented with the Plasmodium falciparum hexose transporter. Activity is measured by DNA content using SYBR green in vitro
[3] = target: Glucose transporter (Leishmania mexicana) (UniProt O61059); assay: ST_JUDE_LEISH: Cytotoxicity at 2uM final concentration against transgenic Leishmania Mexicana promastigotes LmGT2 that are glucose transport deficient and complemented with the L. Mexicana glucose transporter 2. Activity is measured by DNA content using SYBR green in vitro

Sequence of Solute carrier family 2, facilitated glucose transporter member 1 (Homo sapiens) (P11166 whole entry): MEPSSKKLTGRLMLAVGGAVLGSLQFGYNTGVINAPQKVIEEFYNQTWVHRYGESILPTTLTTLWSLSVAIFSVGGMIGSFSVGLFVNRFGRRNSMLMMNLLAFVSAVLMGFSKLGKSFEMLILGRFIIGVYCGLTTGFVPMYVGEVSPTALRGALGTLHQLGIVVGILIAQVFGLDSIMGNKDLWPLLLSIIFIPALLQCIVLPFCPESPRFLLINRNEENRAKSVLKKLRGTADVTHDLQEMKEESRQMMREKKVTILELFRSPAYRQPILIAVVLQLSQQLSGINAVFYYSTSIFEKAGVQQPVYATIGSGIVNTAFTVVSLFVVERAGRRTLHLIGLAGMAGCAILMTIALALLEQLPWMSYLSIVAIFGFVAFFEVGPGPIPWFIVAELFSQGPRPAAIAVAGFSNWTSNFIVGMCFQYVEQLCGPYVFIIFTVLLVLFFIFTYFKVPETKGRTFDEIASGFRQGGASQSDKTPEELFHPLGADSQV

Structure (SMILES) | inhibition [1] [%] | inhibition [2] [%] | inhibition [3] [%]
O=C(Cc1ccc([N+](=O)[O-])cc1)N1CCc2cc3nccc(N4CCN5CCC[C@@H]5C4)c3cc21 | 1.21 | 0.39 | 2.97
CCCCN(CCCC)CCNC(=O)c1ccc(-c2nc3cc(Cl)ccc3[nH]2)c(OCC)c1 | 4.49 | 2.11 | 4.26
COc1ccc(CN2CCCC(C(=O)c3ccc(C(F)(F)F)cc3)C2)c(O)c1 (configuration not stated) | 4.79 | 4.48 | 3.56
Cc1ccccc1C1CCN(C2CCC(NC(=O)c3ccc4c(c3)-c3nocc3C(C)O4)CC2)CC1 (configuration not stated) | 5.85 | 4.08 | 5.18
CCN1CCN(C(=O)NC(C(=O)N(C)Cc2ccc(-c3ccc(C(F)(F)F)cc3)cc2)c2cccs2)C(=O)C1=O (configuration not stated) | 1.34 | 0.77 | 1.3
O=C(Nc1ccc(Oc2ccccc2)cc1)N[C@H]1CCN(Cc2ccc(OCCCN3CCCCC3)cc2)C1 | -2.21 | -1.17 | -3.91
c1ccc2[nH]c(Nc3ccc(Nc4nc5ccccc5[nH]4)cc3)nc2c1 | 0.45 | 0.37 | 0.51
COc1cc(F)c2ncc(C#N)c(CCN3CCC(NCc4ccc5c(c4)OCCO5)CC3)c2c1 | 91.3 | 95.1 | 93.9
O=C(COc1ccc(Cl)c(Cl)c1)NCCCCCN1CCCN(C(=O)Nc2ccc(Cl)c(Cl)c2)CC1 | 4.35 | 3.1 | 2.27
Fc1ccc2[nH]c3c(NCCCN4CCOCC4)ncnc3c2c1 | 1.79 | 0.7 | -0.69
CC(=O)N[C@H](C(=O)Nc1ccc(-c2ccc(-c3nc4cc(C(F)(F)F)ccc4[nH]3)cc2)cc1)C(C)C | 4.54 | 3.08 | 0.17
Cc1cc(NCCC(=O)NCc2cccc(F)c2)nc(NCCc2ccc(F)cc2)n1 | 5.01 | 3.24 | 3.7
O=C(N/C=N/c1cc([N+](=O)[O-])c(-c2ccncc2)n1-c1ccccc1)c1cccc(O)c1 | 0.21 | 0.41 | 0.38
CN(C)c1ccc(C=Cc2ccc3ccccc3n2)c(Cl)c1 | 91.5 | 83.8 | 85.2
CCCCN(C(=O)c1ccccc1C)c1nnc(-c2ccccc2C)s1 | 2.08 | 1.53 | -0.2
CN(C)C(=O)c1ccc(CN(Cc2ccc3c(c2)OCCO3)Cc2ccc3c(c2)OCO3)cc1 | 3.62 | 3.62 | 3.97
CCCc1cc(Cc2cnc(N)nc2N)cc(CCC)c1O | 2.06 | 1.83 | 1.49

Structure (SMILES) | inhibition [1] [%] | inhibition [2] [%] | inhibition [3] [%]
Cc1cc(=NN=Cc2cccc(F)c2)c2ccc(F)cc2[nH]1 | 10.5 | 7.85 | 7.27
COc1cc(NCCCNCc2cn(Cc3cc(Br)cc(Br)c3)c3ccccc23)nc2ccccc12 | 4.87 | 1.54 | 2.54
CC(C)c1ccc(CN2CCC(CNC(=O)c3cc(-c4cccc(Cl)c4)cs3)C2)cc1 (configuration not stated) | 1.24 | 3.19 | -0.24
CS(=O)(=O)c1ccc2c(c1)CCN(CCC1CCC(NC(=O)c3cc4cccc(Br)c4[nH]3)CC1)CC2 (configuration not stated) | 2.5 | 2.78 | 1.11
Cc1ccc2c(Cl)c(C(=O)N3CCCc4ccccc43)sc2c1 | 5.28 | 3.86 | 3.16
O=C(Nc1cccc(-c2ccc(-c3nc4cc(C(F)(F)F)ccc4[nH]3)cc2)c1)Nc1ccc(F)c(F)c1F | -0.86 | 0.2 | 0.37
COc1ccc(NC(=O)Nc2ccc(-c3ccncc3)c(C(F)(F)F)c2)cc1N1CCN(C)CC1 | 13.1 | 12.6 | 9.27
CC(CCON1C(N)=NC(N)=NC1(C)C)c1ccc(Cl)cc1 (configuration not stated) | 21.4 | 29.5 | 21
Oc1ccc(CCNc2nc(NCCCOc3ccccc3-c3ccc(F)cc3)nc(N3CCNCC3)n2)cc1 | 13.3 | 14.8 | 9.28
COc1cccc(NC(=O)Nc2ccc(C)c(-c3ccc(C(=O)Nc4ccncc4)cc3)c2)c1 | -1.55 | -1.72 | -0.17
O=C(NCc1ccc(F)cc1)c1cnc(N2CCN(c3ccncc3)CC2)c(Cl)c1 | 22.7 | 11.6 | 5.45
COc1ccc(OCCCON2C(=N)N=C(N)NC2(C)C)cc1 | 5 | 1.09 | 1.17
COCCNCc1cccc(-c2ccc3c(Nc4ccc(Oc5cccnc5)cc4)ccnc3c2)c1 | 1.93 | 2.56 | 2.93
CCOC(=O)c1ccc(NC(=O)Nc2cccc(-c3cccc(-c4nc5cccc(C)c5[nH]4)c3)c2)cc1 | 2.35 | 3.22 | 1.01
Cc1ccc(-c2nnc(Nc3ccc(OCC(N)=O)cc3)c3ccccc23)cc1S(=O)(=O)NCC1CCCO1 (configuration not stated) | 1.11 | 3.81 | 2
CCn1c(-c2nonc2N)nc2c(-c3cccc(NC(=O)Nc4ccc5c(c4)CCC5)c3)ncc(OCCCN)c21 | 2.61 | 3.19 | 2.89
CCCc1cc(=O)[nH]c(-n2nc(C)cc2NC(=O)CC(c2ccccc2)c2ccccc2)n1 | -2.15 | 1 | 2.15
